Screens as filed in PubChem.
FadD28 FP inh – inhibitors of FadD28 bisubstrate probe binding, primary screen, biochemical, fluorescence polarization, single point. Mycobacterium tuberculosis FadD28 fatty-acid-AMP ligase. inhibition, % at 12.5 µM. hit rate 0.22% among 360,000. AID 588549, 2011; in the data active means inhibition above about 8.5%, passing the limit was not always enough
GDH-TPI counter – GDH-TPI coupling enzyme inhibitors, primary screen, artefact control for M. tuberculosis FBA inhibitor project, biochemical, absorbance, full deck. GDH-TPI coupled enzyme counterscreen, NADH absorbance. hit rate 1.2% among 360,000. AID 588335, 2011. inhibition, % at 4.8 µM; in the data active means inhibition above about 30%;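 further: 0% = DMSO wells and 100% = wells lacking the enzyme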
FBA Mtb inh – Mtb FBA enzyme inhibitors, primary screen, biochemical, fluorescence, strain H37Rv | hit rate 2.3% among 360,000 | Fructose-bisphosphate aldolase (Mycobacterium tuberculosis (strain ATCC 25618 / H37Rv)), … | purified M. tuberculosis FBA, fluorescence read-out | inhibition, % at 1 µM; in the data active means inhibition above about 27%;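 further: 0% = vehicle and 100% = reference inhibitor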
Target sequence (P9WQA3 whole entry, looked up): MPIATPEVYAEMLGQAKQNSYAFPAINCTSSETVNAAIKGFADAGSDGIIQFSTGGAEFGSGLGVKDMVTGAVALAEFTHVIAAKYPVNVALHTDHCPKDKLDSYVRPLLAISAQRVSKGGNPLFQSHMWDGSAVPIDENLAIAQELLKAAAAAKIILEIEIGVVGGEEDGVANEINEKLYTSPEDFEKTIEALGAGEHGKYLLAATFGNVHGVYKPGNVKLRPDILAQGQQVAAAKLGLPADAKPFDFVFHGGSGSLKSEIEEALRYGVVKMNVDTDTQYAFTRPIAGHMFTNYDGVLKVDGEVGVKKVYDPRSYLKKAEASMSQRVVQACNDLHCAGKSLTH
Mtb BioA inh – M. tuberculosis BioA enzyme inhibitors, primary screen, biochemical, plate reader, single point, HTS; purified M. tuberculosis BioA enzyme; 7,8-diaminopelargonic acid synthase BioA (Mycobacterium tuberculosis); hit rate 0.096% among 360,000; inhibition, % at 9.99 µM; in the data active means inhibition above about 40%
3CLpro inhibitor – SARS-CoV 3CLpro protease inhibitors, primary screen, biochemical, quenched FRET; Replicase polyprotein 1ab (Severe acute respiratory syndrome coronavirus), P0C6X7; hit rate 0.14% among 290,000; recombinant SARS-CoV 3CLpro, quenched FRET peptide cleavage; inhibition, % at 6 µM; in the data active means inhibition above about 12%
The depositor's hits bear a star. An excerpt weighted towards active compounds, which were near 3.1% of everything screened.

What do the screens show for `COc1ccc(NC(=O)N(C)C[C@H]2OCc3ccccc3-c3ccccc3C(=O)N([C@@H](C)CO)C[C@@H]2C)c(OC)c1`?
Mtb BioA inh: 0.6

What do the screens show for `O=c1/c(=C\c2cc([N+](=O)[O-])cc([N+](=O)[O-])c2O)sc2nc3ccccc3n12`?
FadD28 FP inh: 22.9*; GDH-TPI counter: 11.9; FBA Mtb inh: -13.5; Mtb BioA inh: 1.1; 3CLpro inhibitor: 3.4

Results for C=CC(C)(C)c1c2occc2c(O)c2ccc(=O)oc12 ?
FadD28 FP inh: 14.2*; GDH-TPI counter: 9.7; FBA Mtb inh: -0.3; Mtb BioA inh: -0.3

Results for O=C(O)/C=C/C(=O)c1ccc2c(c1)CCc1ccccc1-2 ?
FadD28 FP inh: -4.6; GDH-TPI counter: 32.3*; FBA Mtb inh: 5.2; Mtb BioA inh: 2.0

Results for CCN(CC)C(=O)CSC1=Nc2ccccc2C2=NC(c3ccccc3)C(=O)N12 (stereo not given) ?
FadD28 FP inh: 0.2; GDH-TPI counter: 9.1; FBA Mtb inh: 18.4; Mtb BioA inh: -4.6; 3CLpro inhibitor: -2.2

How did COc1ccc2c(CC(=O)N[C@@H](Cc3ccccc3)C(=O)O)cc(=O)oc2c1C do in these assays?
FadD28 FP inh: 0.4; GDH-TPI counter: 21.0; FBA Mtb inh: 148.7*; Mtb BioA inh: -0.6; 3CLpro inhibitor: 6.2

How did CC(C)CC#Cc1cnc2c(c1)C(=O)N([C@H](C)CO)C[C@@H](C)[C@H](CN(C)C(=O)Cc1cccnc1)O2 do in these assays?
Mtb BioA inh: 1.2

How did COc1ccccc1N1C(=O)NC(=O)/C(=C/c2ccc([N+](=O)[O-])s2)C1=O do in these assays?
3CLpro inhibitor: 5.6

What do the screens show for `Cc1noc(C)c1S(=O)(=O)Nc1ccc2c(c1)CC(=O)N([C@H](C)CO)C[C@@H](C)[C@@H](CN(C)Cc1ccc3c(c1)OCO3)O2`?
Mtb BioA inh: -3.5

How did CO[C@H]1CN(C)C(=O)c2ccc(NC(C)=O)cc2OC[C@@H](C)N(CC2CCCCC2)C[C@@H]1C do in these assays?
Mtb BioA inh: 3.2

How did Cc1cccn2c(=O)c3cc(C(=O)NCc4cccnc4)c(=N)n(C(C)C)c3nc12 do in these assays?
FadD28 FP inh: -1.7; GDH-TPI counter: 15.8; FBA Mtb inh: active; 3CLpro inhibitor: 1.6

What do the screens show for `COc1cccc(S(=O)(=O)Nc2ccc3c(c2)OC[C@H](C)NC[C@@H](C)[C@H](OC)CN(C)C3=O)c1`?
Mtb BioA inh: -2.6

Results for CC(=O)Nc1cc2ccccc2oc1=O ?
FadD28 FP inh: -3.4; GDH-TPI counter: 9.7; FBA Mtb inh: 2.5; 3CLpro inhibitor: -0.9

Results for CC(C)NC(=O)[C@@]1(C)c2ccccc2C(=O)N(Cc2ccccc2)[C@H]1c1ccc(CO)cc1 ?
Mtb BioA inh: -0.4

Results for C[C@@H]1CN([C@H](C)CO)C(=O)c2cc(NS(C)(=O)=O)ccc2O[C@@H](C)CCCCO[C@@H]1CN(C)S(=O)(=O)c1cccs1 ?
Mtb BioA inh: 1.1

What do the screens show for `CCOC(=O)c1ccc(NC(=O)CC2S/C(=N/N=C/c3c[nH]c4ccccc34)NC2=O)cc1` (stereo not given)?
FadD28 FP inh: -3.8; GDH-TPI counter: 31.8*; FBA Mtb inh: -3.2; 3CLpro inhibitor: 5.2

Results for Cc1cc(C(=O)N/N=C/c2cccnc2)n[nH]1 ?
FadD28 FP inh: -3.9; GDH-TPI counter: -4.6; FBA Mtb inh: 1.2; Mtb BioA inh: 0.1; 3CLpro inhibitor: -1.2

What do the screens show for `O=C(C[C@H]1CC[C@@H](NC(=O)C2CCOCC2)[C@H](CO)O1)Nc1nccs1`?
Mtb BioA inh: -3.4

What do the screens show for `CSc1ccc(/C=C/C(=O)N2CCN(c3ccccn3)CC2)cc1`?
FadD28 FP inh: -0.6; GDH-TPI counter: 32.3*; FBA Mtb inh: 5.0; Mtb BioA inh: 3.9; 3CLpro inhibitor: 1.3

How did COc1ccc(-c2nc3c(n2O)CCc2c-3no[n+]2[O-])cc1 do in these assays?
FadD28 FP inh: -3.2; GDH-TPI counter: 40.5*; FBA Mtb inh: -2.9; Mtb BioA inh: 3.0; 3CLpro inhibitor: -1.9

Results for COc1ccc(-c2ccnc3nc(N4CCOCC4)nn23)cc1 ?
FadD28 FP inh: -2.2; GDH-TPI counter: 34.0*; FBA Mtb inh: 84.0*; Mtb BioA inh: -2.0; 3CLpro inhibitor: 6.8

How did O=C1/C(=C/c2ccc(O)c([N+](=O)[O-])c2)SC(=S)N1Cc1ccccc1 do in these assays?
FadD28 FP inh: 2.1; GDH-TPI counter: 2.5; FBA Mtb inh: -2.6; Mtb BioA inh: 0.3; 3CLpro inhibitor: 4.8
